Laboratory results reported in PMC7862700, “An all-to-all approach to the identification of sequence-specific readers for epigenetic DNA modifications on cytosine”.

Experiments:
Assay in all cases: DAPPL (digital affinity profiling via proximity ligation, sequencing); 10 mM Tris-HCl pH 7.5, 50 mM NaCl, 1 mM DTT, 4% glycerol, room temperature, 30 min; GST-TFs on glutathione beads, 16-mer random dsDNA library, 0.1% formaldehyde crosslink after washing; high values mean tight binding
FEV = biological target: T1, FEV (Homo sapiens, UniProt Q99581 1-238); conditions: protein: recombinant; tags: N-terminal GST; dsDNA, one strand shown
T1 sequence: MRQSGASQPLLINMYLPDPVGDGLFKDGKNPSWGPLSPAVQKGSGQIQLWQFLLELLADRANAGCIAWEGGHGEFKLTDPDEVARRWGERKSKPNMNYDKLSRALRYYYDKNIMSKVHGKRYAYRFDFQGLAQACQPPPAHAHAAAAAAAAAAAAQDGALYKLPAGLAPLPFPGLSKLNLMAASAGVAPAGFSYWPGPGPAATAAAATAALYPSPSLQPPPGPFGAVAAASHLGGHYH
Procedure, shortened: (§1)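 Each value of binding signal is a hexamer's read frequency for a factor divided by the same hexamer's frequency in the tag-only sample. Barcoded, bead-captured GST fusions of human transcription factors made in yeast were pooled with that sample and incubated with 200 nmole of a random double-stranded 16-mer DNA library in Tris/NaCl/DTT/glycerol buffer at room temperature for 30 min. Washing, 0.1% formaldehyde crosslinking, proximity ligation, PCR and Illumina NextSeq500 sequencing followed.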

ETV5 = ETV5 (Homo sapiens, UniProt P41161 1-510); conditions: protein: recombinant; tags: N-terminal GST; dsDNA, one strand shown
Procedure, shortened: as §1

HSF1 = HSF1 (Homo sapiens, UniProt Q00613 1-529); conditions: protein: recombinant; tags: N-terminal GST; chain copies: 3; dsDNA, one strand shown
Procedure, shortened: as §1

SPIC = biological target: T2, SPIC (Homo sapiens, UniProt Q8N5J4 1-248); conditions: protein: recombinant; tags: N-terminal GST; dsDNA, one strand shown
T2 sequence: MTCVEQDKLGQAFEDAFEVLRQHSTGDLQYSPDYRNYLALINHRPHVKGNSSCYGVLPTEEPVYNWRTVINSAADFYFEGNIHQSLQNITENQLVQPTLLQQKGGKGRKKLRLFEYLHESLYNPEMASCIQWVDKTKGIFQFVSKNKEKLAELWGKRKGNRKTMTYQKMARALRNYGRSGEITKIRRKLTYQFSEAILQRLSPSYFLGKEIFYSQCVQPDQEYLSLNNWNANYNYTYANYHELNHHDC
Procedure, shortened: as §1

ELF4 = ELF4 (Homo sapiens, UniProt Q99607 1-663); conditions: protein: recombinant; tags: N-terminal GST; dsDNA, one strand shown
Procedure, shortened: as §1

ELK4 = biological target: T3, ELK4 (Homo sapiens, UniProt P28324-2 1-405); conditions: protein: recombinant; tags: N-terminal GST; dsDNA, one strand shown
T3 sequence: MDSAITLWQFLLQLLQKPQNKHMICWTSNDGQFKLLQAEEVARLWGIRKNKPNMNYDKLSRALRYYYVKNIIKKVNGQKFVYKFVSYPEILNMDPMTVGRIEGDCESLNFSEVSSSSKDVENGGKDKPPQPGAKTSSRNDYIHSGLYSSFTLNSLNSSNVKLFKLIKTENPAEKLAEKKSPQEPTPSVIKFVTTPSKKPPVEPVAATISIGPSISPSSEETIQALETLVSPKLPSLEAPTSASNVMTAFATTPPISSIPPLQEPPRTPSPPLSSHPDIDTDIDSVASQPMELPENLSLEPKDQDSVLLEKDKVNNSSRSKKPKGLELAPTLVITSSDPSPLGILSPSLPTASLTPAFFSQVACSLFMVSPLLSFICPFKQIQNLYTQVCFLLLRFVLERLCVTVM
Procedure, shortened: as §1

ETV2 = biological target: T4, ETV2 (Homo sapiens, UniProt O00321 1-342); conditions: protein: recombinant; tags: N-terminal GST; dsDNA, one strand shown
T4 sequence: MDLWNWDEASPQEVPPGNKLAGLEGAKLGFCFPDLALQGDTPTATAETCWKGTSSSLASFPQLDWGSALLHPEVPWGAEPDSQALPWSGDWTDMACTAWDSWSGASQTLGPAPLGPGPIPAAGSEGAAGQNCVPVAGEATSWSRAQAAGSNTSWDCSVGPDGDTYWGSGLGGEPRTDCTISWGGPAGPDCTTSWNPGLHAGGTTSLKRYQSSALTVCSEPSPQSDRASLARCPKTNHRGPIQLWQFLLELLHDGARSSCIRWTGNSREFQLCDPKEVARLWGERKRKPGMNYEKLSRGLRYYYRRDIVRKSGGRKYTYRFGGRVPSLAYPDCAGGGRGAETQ
Procedure, shortened: as §1

ELF3 = biological target: T5, ELF3 (Homo sapiens, UniProt P78545 1-371); conditions: protein: recombinant; tags: N-terminal GST; dsDNA, one strand shown
T5 sequence: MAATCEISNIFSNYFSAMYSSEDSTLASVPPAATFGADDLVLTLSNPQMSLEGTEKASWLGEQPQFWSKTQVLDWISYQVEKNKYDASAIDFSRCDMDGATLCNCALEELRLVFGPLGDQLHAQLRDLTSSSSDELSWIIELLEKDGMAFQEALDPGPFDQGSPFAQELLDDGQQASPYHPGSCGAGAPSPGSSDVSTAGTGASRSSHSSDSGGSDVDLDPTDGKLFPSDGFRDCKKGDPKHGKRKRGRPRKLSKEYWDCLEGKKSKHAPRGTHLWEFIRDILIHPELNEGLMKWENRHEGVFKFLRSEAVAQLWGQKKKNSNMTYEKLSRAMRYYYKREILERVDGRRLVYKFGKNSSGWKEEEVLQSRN
Procedure, shortened: as §1

CRX = CRX (Homo sapiens, UniProt O43186 1-299); conditions: protein: recombinant; tags: N-terminal GST; dsDNA, one strand shown
Procedure, shortened: as §1

ETV1 = ETV1 (Homo sapiens, UniProt P50549 1-477); conditions: protein: recombinant; tags: N-terminal GST; dsDNA, one strand shown
Procedure, shortened: as §1

ERF = biological target: T6, ERF (Homo sapiens, UniProt P50548 1-548); conditions: protein: recombinant; tags: N-terminal GST; dsDNA, one strand shown
T6 sequence: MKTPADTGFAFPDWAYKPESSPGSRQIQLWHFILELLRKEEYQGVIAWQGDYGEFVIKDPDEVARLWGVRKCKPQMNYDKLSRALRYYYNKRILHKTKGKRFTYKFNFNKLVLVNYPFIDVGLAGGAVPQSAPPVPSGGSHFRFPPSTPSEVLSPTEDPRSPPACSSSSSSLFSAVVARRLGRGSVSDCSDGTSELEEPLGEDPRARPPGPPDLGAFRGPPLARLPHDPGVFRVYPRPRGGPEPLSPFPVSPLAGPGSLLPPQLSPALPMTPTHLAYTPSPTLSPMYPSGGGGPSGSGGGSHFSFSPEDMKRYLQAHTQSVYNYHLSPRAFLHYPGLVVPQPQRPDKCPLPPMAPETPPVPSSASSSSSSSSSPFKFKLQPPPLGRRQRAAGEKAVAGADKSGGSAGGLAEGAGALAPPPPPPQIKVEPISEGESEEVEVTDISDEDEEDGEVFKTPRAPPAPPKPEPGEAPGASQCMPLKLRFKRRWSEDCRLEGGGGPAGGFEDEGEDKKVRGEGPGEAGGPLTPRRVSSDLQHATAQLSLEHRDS
Procedure, shortened: as §1

ETV3L = biological target: T7, ETV3L (Homo sapiens, UniProt Q6ZN32 1-361); conditions: protein: recombinant; tags: N-terminal GST; dsDNA, one strand shown
T7 sequence: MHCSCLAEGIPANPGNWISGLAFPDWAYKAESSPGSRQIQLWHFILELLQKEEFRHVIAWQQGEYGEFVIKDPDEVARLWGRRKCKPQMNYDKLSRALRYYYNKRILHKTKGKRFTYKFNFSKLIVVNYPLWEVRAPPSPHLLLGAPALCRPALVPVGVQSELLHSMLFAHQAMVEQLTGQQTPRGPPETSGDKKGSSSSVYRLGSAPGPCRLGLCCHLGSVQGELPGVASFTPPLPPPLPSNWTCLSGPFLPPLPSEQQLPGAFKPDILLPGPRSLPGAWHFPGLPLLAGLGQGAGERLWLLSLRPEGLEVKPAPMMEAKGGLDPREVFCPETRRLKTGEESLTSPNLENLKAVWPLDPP
Procedure, shortened: as §1

ETS2 = biological target: T8, ETS2 (Homo sapiens, UniProt P15036 1-469); conditions: protein: recombinant; tags: N-terminal GST; dsDNA, one strand shown
T8 sequence: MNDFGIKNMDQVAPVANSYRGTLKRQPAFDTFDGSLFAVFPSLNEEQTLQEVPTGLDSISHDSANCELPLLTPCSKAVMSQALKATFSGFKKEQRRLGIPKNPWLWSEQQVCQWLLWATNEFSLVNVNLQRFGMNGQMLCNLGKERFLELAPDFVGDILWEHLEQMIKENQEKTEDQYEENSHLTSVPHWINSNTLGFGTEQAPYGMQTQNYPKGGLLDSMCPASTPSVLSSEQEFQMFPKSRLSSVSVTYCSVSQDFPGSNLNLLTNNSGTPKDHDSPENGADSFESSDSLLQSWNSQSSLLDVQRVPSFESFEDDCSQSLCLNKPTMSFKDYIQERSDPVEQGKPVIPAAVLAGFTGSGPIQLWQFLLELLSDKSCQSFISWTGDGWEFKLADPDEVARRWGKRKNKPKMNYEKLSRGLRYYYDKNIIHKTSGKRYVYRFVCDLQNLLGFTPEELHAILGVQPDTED
Procedure, shortened: as §1

SPDEF = biological target: T9, SPDEF (Homo sapiens, UniProt O95238 1-335); conditions: protein: recombinant; tags: N-terminal GST; dsDNA, one strand shown
T9 sequence: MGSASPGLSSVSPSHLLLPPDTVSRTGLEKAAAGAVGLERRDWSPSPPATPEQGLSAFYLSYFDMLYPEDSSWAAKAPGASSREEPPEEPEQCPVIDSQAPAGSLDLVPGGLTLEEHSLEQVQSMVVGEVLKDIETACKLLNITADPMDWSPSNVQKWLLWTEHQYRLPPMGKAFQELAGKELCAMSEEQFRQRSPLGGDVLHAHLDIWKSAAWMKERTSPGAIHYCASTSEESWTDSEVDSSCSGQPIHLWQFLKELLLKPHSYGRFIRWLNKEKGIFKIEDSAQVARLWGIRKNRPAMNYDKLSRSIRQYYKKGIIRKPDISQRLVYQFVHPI
Procedure, shortened: as §1

ETV7 = biological target: T10, ETV7 (Homo sapiens, UniProt Q9Y603 1-341); conditions: protein: recombinant; tags: N-terminal GST; dsDNA, one strand shown
T10 sequence: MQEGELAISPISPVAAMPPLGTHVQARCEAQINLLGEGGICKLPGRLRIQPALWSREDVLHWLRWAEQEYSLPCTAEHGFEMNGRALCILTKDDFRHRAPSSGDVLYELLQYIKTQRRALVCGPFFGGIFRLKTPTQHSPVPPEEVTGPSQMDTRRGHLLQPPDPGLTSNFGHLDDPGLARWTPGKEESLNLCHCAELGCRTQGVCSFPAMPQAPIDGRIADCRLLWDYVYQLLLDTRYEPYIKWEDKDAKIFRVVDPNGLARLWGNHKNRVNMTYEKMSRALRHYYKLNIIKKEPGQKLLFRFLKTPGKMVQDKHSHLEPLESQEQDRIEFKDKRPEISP
Procedure, shortened: as §1

ELF5 = biological target: T11, ELF5 (Homo sapiens, UniProt Q9UKW6-2 1-255); conditions: protein: recombinant; tags: N-terminal GST; dsDNA, one strand shown
T11 sequence: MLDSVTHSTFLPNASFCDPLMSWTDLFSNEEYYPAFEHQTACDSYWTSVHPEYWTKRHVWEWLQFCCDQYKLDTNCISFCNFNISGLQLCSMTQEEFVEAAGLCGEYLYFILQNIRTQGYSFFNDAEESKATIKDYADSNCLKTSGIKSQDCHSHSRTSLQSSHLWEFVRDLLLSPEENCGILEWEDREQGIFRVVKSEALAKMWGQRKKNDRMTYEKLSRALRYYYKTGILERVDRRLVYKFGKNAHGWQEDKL
Procedure, shortened: as §1

ETV3 = biological target: T12, ETV3 (Homo sapiens, UniProt P41162-2 1-143); conditions: protein: recombinant; tags: N-terminal GST; dsDNA, one strand shown
T12 sequence: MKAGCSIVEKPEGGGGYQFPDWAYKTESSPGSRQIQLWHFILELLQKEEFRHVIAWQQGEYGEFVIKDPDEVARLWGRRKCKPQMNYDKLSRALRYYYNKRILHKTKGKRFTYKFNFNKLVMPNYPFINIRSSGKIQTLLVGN
Procedure, shortened: as §1

ETV6 = ETV6 (Homo sapiens, UniProt P41212 1-452); conditions: protein: recombinant; tags: N-terminal GST; dsDNA, one strand shown
Procedure, shortened: as §1

CRX, sequence (O43186 whole entry): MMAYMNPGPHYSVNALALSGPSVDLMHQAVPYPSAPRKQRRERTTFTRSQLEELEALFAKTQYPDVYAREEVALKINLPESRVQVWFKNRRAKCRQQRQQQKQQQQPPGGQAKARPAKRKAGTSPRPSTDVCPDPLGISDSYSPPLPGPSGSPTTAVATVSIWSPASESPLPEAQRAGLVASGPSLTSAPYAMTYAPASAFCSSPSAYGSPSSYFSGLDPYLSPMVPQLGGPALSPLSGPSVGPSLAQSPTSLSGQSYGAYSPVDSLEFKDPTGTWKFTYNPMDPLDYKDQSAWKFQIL
HSF1, sequence (Q00613 whole entry): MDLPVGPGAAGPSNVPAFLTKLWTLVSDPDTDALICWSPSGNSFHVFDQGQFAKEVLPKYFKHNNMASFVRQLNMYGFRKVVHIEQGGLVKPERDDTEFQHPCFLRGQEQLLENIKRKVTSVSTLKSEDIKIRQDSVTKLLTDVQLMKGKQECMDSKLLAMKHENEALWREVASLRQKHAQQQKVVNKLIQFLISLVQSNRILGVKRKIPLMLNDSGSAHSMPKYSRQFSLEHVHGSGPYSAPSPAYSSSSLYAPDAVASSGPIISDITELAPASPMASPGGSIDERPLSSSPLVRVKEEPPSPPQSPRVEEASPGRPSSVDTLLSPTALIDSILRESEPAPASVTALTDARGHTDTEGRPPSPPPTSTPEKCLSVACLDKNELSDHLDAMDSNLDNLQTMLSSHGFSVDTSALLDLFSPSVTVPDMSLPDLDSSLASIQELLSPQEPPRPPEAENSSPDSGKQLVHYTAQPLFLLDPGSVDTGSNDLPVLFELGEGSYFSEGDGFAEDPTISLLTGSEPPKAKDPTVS
ETV1, sequence (P50549 whole entry): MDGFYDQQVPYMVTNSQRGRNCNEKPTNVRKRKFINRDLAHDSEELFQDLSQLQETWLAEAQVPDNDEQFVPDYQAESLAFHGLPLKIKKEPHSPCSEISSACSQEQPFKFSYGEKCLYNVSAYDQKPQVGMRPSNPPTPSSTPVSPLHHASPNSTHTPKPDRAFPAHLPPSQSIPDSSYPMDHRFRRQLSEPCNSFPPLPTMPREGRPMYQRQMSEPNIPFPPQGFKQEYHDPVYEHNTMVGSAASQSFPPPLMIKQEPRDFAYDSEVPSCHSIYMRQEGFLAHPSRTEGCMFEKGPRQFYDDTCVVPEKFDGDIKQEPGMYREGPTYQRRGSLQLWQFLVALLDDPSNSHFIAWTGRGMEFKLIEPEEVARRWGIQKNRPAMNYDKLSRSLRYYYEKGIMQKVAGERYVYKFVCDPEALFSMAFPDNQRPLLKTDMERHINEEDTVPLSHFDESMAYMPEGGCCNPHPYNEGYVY
ELF4, sequence (Q99607 whole entry): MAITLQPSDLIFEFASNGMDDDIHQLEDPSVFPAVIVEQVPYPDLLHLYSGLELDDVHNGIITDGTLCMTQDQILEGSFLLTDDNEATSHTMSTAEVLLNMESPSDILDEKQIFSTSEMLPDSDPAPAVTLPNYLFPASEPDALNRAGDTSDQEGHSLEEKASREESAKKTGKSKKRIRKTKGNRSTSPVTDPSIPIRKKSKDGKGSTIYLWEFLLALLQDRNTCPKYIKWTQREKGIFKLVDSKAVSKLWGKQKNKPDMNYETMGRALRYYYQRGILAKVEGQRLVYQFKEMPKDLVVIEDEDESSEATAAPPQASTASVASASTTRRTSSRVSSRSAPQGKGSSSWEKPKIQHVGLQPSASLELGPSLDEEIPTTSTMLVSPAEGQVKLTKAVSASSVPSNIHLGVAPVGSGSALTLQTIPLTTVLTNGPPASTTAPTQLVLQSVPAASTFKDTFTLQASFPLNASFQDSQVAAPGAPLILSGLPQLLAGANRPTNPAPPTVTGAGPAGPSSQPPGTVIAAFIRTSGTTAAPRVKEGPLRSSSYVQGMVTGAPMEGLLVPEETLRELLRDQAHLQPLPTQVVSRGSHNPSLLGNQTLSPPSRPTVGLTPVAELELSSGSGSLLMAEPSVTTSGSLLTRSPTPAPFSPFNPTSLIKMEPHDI
ETV6, sequence (P41212 whole entry): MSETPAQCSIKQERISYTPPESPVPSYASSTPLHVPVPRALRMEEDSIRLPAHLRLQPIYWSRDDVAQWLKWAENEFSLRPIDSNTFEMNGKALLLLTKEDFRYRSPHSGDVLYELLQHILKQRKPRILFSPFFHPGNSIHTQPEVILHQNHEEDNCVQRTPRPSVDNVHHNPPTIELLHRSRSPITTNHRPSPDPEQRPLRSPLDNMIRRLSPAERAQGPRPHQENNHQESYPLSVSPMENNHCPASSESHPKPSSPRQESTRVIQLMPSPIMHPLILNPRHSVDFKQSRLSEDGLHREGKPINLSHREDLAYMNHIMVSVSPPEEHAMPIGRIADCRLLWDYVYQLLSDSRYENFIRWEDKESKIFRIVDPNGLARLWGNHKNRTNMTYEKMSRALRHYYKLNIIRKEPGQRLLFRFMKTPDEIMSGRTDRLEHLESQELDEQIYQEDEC
ETV5, sequence (P41161 whole entry): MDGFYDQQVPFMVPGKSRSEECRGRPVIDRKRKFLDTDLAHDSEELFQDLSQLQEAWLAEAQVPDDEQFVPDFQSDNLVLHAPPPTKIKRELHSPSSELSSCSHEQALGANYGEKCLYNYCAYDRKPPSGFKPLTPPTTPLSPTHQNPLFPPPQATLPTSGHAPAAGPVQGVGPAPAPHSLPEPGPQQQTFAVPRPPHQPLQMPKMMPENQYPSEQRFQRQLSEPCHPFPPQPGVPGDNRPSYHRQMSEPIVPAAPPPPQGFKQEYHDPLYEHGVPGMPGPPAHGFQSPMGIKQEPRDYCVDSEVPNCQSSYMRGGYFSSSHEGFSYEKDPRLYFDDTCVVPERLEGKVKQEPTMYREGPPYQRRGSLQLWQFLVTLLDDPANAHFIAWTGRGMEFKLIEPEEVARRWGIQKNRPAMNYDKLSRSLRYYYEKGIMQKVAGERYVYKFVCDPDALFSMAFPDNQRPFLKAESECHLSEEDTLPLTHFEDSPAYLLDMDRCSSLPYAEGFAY

With AACTGG the binding signal (FEV) was 1.12 fold enrichment (6-mer frequency, TF over GST control), the binding signal (ETV5) was 1.21 fold enrichment (6-mer frequency, TF over GST control) and the binding signal (HSF1) was 1.25 fold enrichment (6-mer frequency, TF over GST control). For the same sequence, the binding signal (SPIC) was 1.38 fold enrichment (6-mer frequency, TF over GST control), the binding signal (ELF4) was 1.25 fold enrichment (6-mer frequency, TF over GST control) and the binding signal (ELK4) was 1.27 fold enrichment (6-mer frequency, TF over GST control). The binding signal (ETV2) was 1.31 fold enrichment (6-mer frequency, TF over GST control), the binding signal (ELF3) was 1.17 fold enrichment (6-mer frequency, TF over GST control) and the binding signal (CRX) was 1.16 fold enrichment (6-mer frequency, TF over GST control). For the same sequence, the binding signal (ETV1) was 1.14 fold enrichment (6-mer frequency, TF over GST control), the binding signal (ERF) was 1.18 fold enrichment (6-mer frequency, TF over GST control) and the binding signal (ETV3L) was 1.23 fold enrichment (6-mer frequency, TF over GST control). The binding signal (ETS2) was 1.3 fold enrichment (6-mer frequency, TF over GST control), the binding signal (SPDEF) was 1.23 fold enrichment (6-mer frequency, TF over GST control) and the binding signal (ETV7) was 1.23 fold enrichment (6-mer frequency, TF over GST control). For the same sequence, the binding signal (ELF5) was 1.26 fold enrichment (6-mer frequency, TF over GST control), the binding signal (ETV3) was 1.29 fold enrichment (6-mer frequency, TF over GST control) and the binding signal (ETV6) was 1.31 fold enrichment (6-mer frequency, TF over GST control).
